Source: PubChem BioAssay (National Center for Advancing Translational Sciences (NCATS))
SARS PLP yeast = inhibitors of SARS-CoV papain-like protease in yeast. S. cerevisiae expressing SARS-CoV PLpro, growth rescue. Potency, µM (titrated, usually from 32.9 µM), for the others: top-dose activity, positive = growth rescue, most hits filed as activators. hit rate 0.19% among 330,000. AID 485353; calls by dose curve; note: potency is the fitted concentration of half-maximal effect; 0% is about no effect; nearly all actives have a fitted effect of over 55% in size
LmPK inhibitor = LmPK (Leishmania mexicana) enzyme inhibition; Q27686; purified LmPK, Kinase-Glo ATP luminescence, 1 h; Potency, µM (top dose mostly 57.5 µM), for the others: at the highest dose activity change, negative = inhibition, most hits filed as inhibitors; hit rate 0.37% among 290,000; AID 1721; note: potency is the fitted concentration of half-maximal effect; % is set by controls: 0 for no effect and ±100 for the full control effect
Target sequence (Q27686 whole entry, looked up): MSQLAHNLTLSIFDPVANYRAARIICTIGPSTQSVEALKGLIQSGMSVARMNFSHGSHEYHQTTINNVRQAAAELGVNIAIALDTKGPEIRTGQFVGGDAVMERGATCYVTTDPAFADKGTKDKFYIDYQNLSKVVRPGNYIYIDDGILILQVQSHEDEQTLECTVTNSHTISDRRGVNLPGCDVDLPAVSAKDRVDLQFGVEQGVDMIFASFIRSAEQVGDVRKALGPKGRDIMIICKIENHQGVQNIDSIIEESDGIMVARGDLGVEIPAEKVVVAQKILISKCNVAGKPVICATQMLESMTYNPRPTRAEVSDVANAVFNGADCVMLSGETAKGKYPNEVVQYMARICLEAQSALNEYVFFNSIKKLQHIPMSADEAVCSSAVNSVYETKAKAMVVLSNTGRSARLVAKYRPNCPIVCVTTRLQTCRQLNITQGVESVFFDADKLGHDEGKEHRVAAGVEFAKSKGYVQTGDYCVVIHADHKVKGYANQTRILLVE
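Kinase-Glo luminescence read after 1 h RT reaction of 0.1 nM LmPK with 0.5 mM PEP and 0.1 mM ADP. Activity scaled between uninhibited and enzyme-free controls.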
Shiga toxin inh = inhibitors of Shiga toxin in Vero cells; hit rate 9.2% among 290,000; Vero cells, Shiga toxin protein synthesis inhibition reporter; inhibition, % at 38.7 µM; in the data active = inhibition mostly above about 28%, no sharp cut-off; inactive = mostly below about 43%; note: 0% is about no effect
TbPYK inhibitor = blocks Trypanosoma brucei pyruvate kinase; Potency, µM (series often up to 76.8 µM), inactives show top-dose activity, negative = inhibition, most hits filed as inhibitors; TbPYK enzyme, Kinase-Glo Plus ATP luminescence, 45 min; AID 624173; Q57TT1; hit rate 0.12% among 410,000; note: potency is the fitted concentration of half-maximal effect; % is set by controls: 0 for no effect and ±100 for the full control effect; nearly all actives have a fitted effect of over 50% in size
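Enzyme and substrate buffer are dispensed first and compound is pin-transferred. ADP at 130 uM final then starts the reaction, which runs 45 min at room temperature. Detection reagent is added for 10 min before luminescence is imaged.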
CHX counter = counter-screen for Shiga toxin inhibitors: cycloheximide protein synthesis inhibition; hit rate 12% among 300,000; max response, %; cell reporter, cycloheximide protein synthesis inhibition counterscreen; in the data active = max response mostly above about 13%, no sharp cut-off; inactive = mostly below about 14%; note: read at 38.3 µM for the half of the compounds with a filed dose; 0% is about no effect
NS1 inh = influenza NS1 inhibition; Potency, µM (highest dose often 46.1 µM), inactives show at the top dose activity, positive = more growth; hit rate 0.4% among 270,000; AID 2326; calls by dose curve; note: potency is the fitted concentration of half-maximal effect; actives are rising curves; nearly all actives have a fitted effect of over 50% in size
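Growth recovery, yeast-based: influenza A NS1 expressed in S. cerevisiae causes slow growth, and suppressors are detected by OD600. The parent strain without NS1 is used as positive control.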
Numbers without * were called inactive. This excerpt belongs to a sample that is enriched for hits. Unless noted, calls come from the whole dose curve; as a rule, active = well fitted curve in the direction sought with a large enough effect; inconclusive = small, poorly fitted or top-dose-only effect, or another doubt; inactive = no such curve, though single readings can be large; an effect the other way counts as inactive or inconclusive.

Screening CN=C1S/C(=C\c2cc(C)n(-c3ccccc3F)c2C)C(=O)N1C returned SARS PLP yeast -33%, LmPK inhibitor -15%, Shiga toxin inh 96*, TbPYK inhibitor -11%, CHX counter 44* and NS1 inh -34%.
CCOC(=O)c1sc(Nc2nc3c(OC)cccc3s2)nc1C was read as SARS PLP yeast -3%, LmPK inhibitor -1%, Shiga toxin inh 81*, CHX counter 50* and NS1 inh -8%.
Screening CCN(C(=O)Cn1nc(Cc2ccncc2)c2ccccc2c1=O)c1cccc(C(F)(F)F)c1 returned TbPYK inhibitor 1%.
For O=C(Nc1ccc(SC(F)F)cc1)c1ccccc1F the results were SARS PLP yeast -8%, LmPK inhibitor 0%, Shiga toxin inh 92*, TbPYK inhibitor 7% and CHX counter 45*.
For O=C(COc1ccc(Cl)cc1)NCC(c1ccco1)S(=O)(=O)c1ccc(F)cc1 (configuration not stated) the results were TbPYK inhibitor 2%.
Screening Nc1[nH]c(N=NC(=O)c2ccccc2)c2ccccc12 returned SARS PLP yeast 1%, LmPK inhibitor -20%, Shiga toxin inh 84*, TbPYK inhibitor -7%, CHX counter 53* and NS1 inh 8%.
`Cn1c(SCC(=O)c2ccc(F)cc2)nnc1-c1ccccc1N` gave SARS PLP yeast -2%, LmPK inhibitor 4%, Shiga toxin inh 123*, TbPYK inhibitor -6%, CHX counter 47* and NS1 inh 9%.
`CN(C)S(=O)(=O)N1CCC(Oc2ccc(C(=O)NCCc3cscn3)cc2)CC1` gave SARS PLP yeast 5%, LmPK inhibitor -1%, Shiga toxin inh -5, TbPYK inhibitor 4%, CHX counter -2 and NS1 inh 0%.
For CCCCN(C(=O)c1ccccc1Br)C(c1ccc(OC)cc1)c1nc2ccccc2[nH]1 (configuration not stated) the results were TbPYK inhibitor 0%.
`CCC(Sc1nc2ncccc2o1)C(=O)Nc1cccc(C)c1` (configuration not stated) gave TbPYK inhibitor -5%.
Screening COc1cccc(C(C)(O)c2nc(-c3ccc(C)c(C)c3)cs2)c1 (configuration not stated) returned TbPYK inhibitor -1%.
`Nc1cccc([N+](=O)[O-])c1` gave SARS PLP yeast 0%, LmPK inhibitor 0%, Shiga toxin inh -5, TbPYK inhibitor 3%, CHX counter -2 and NS1 inh 4%.
CCSc1nc(=S)n(-c2ccccc2)c(C)c1C(C)=O was read as SARS PLP yeast 4%, LmPK inhibitor -2%, Shiga toxin inh -10, TbPYK inhibitor 3%, CHX counter -4 and NS1 inh -10%.
`Cc1cccc(NC(=O)c2ccc(Cl)c(S(=O)(=O)N3CCCCCC3)c2)n1` gave SARS PLP yeast -8% and TbPYK inhibitor -15%.
`CCOC(=O)C1CCN(C(=O)CSCc2nc(-c3ccc(OCC)cc3)oc2C)CC1` gave SARS PLP yeast -15%, LmPK inhibitor 0%, Shiga toxin inh -4, TbPYK inhibitor 1%, CHX counter 15* and NS1 inh -18%.
`C/C(=N\NC(=S)NCc1ccccc1)c1ccco1` gave SARS PLP yeast 0%, LmPK inhibitor -1%, Shiga toxin inh 37*, TbPYK inhibitor -12%, CHX counter 19* and NS1 inh -9%.
For CC(=O)c1ccc(-c2c(C3C4C=CCCC4(C)C(=O)N3Cc3ccccc3)ccc3ccccc23)cc1 (configuration not stated) the results were Shiga toxin inh 0 and CHX counter -8.
For O=C(/C=C/c1ccco1)N1CCCC(c2ccccc2)C1 (configuration not stated) the results were SARS PLP yeast -2%, LmPK inhibitor 2%, Shiga toxin inh 47*, TbPYK inhibitor -13%, CHX counter 23* and NS1 inh -3%.
`CN(CC(=O)O/N=C(\N)c1ccccn1)S(=O)(=O)c1ccc(Br)cc1` gave SARS PLP yeast -6%, LmPK inhibitor 4%, Shiga toxin inh 9, TbPYK inhibitor -10%, CHX counter 6 and NS1 inh -18%.
CCOc1ccc(CNC(=O)c2ccco2)cc1 was read as SARS PLP yeast -3%, LmPK inhibitor -2%, Shiga toxin inh 40, TbPYK inhibitor 3% and CHX counter 20*.
O=C(Nc1cccc(NC(=O)c2ccc(-c3cccc(Br)c3)o2)c1)c1ccco1 was read as SARS PLP yeast -7%, LmPK inhibitor -1%, Shiga toxin inh 73*, TbPYK inhibitor -10%, CHX counter 58* and NS1 inh -49%.
`COc1ccccc1CNC(=O)CN1C(=O)CCc2cc(S(=O)(=O)N3CCCCC3)ccc21` gave TbPYK inhibitor -2%.
Screening c1cnc2c(SCc3ccc(-c4nnco4)cc3)cccc2c1 returned SARS PLP yeast 4%, LmPK inhibitor -10%, Shiga toxin inh 68*, TbPYK inhibitor -17%, CHX counter 39* and NS1 inh -80%.
For CCn1cnc2cc(NC(=O)c3cccs3)ccc21 the results were SARS PLP yeast -2%, LmPK inhibitor -23%, Shiga toxin inh 67*, TbPYK inhibitor -1%, CHX counter 28* and NS1 inh -8%.
Screening C[C@H](NC(=O)/C=C/[C@H]1O[C@@H](n2ccc(=O)[nH]c2=O)[C@H](O)[C@@H]1O)C(=O)O returned TbPYK inhibitor -4%.
For Cc1nn(Cc2ccc(F)cc2)c(Cl)c1/C=N/NC(=O)c1ccccc1 the results were SARS PLP yeast 0%, LmPK inhibitor 2%, Shiga toxin inh 39, TbPYK inhibitor 1%, CHX counter 18* and NS1 inh -4%.
`COC(=O)c1cccc(COC(=O)c2cccnc2SC)c1` gave SARS PLP yeast -9%, LmPK inhibitor 6%, Shiga toxin inh 38, TbPYK inhibitor 2%, CHX counter 21* and NS1 inh -6%.
`CC(=O)Nc1ccc(C2Nc3cc(C)c(C)cc3NC3=C2C(=O)CC(C)(C)C3)cc1` (configuration not stated) gave SARS PLP yeast 3%, LmPK inhibitor -8%, Shiga toxin inh 40*, TbPYK inhibitor -4%, CHX counter 36* and NS1 inh -20%.
For Cc1ccc(-c2csc3nc(C)n(-n4c(C)ccc4C)c(=O)c23)o1 the results were SARS PLP yeast -8%, LmPK inhibitor 1%, Shiga toxin inh -14, TbPYK inhibitor -31%, CHX counter -2 and NS1 inh -6%.
Screening O=C(Nc1cnc2ccccc2c1)C1COc2ccccc2O1 (configuration not stated) returned SARS PLP yeast -1%, LmPK inhibitor -7%, Shiga toxin inh 80*, TbPYK inhibitor -7%, CHX counter 31* and NS1 inh -47%.
`COc1ccc(NC(=O)CN(C)C(=O)c2cc(S(=O)(=O)N(C)C)ccc2N2CCCC2)cc1` gave TbPYK inhibitor 3%.
Screening COc1ccc(-c2nnc(SCC(=O)NC(=O)NCc3ccccc3)o2)cc1 returned SARS PLP yeast 3%, LmPK inhibitor 3%, Shiga toxin inh -5, TbPYK inhibitor 4%, CHX counter -3 and NS1 inh -1%.
For CCOc1ccccc1-n1c(N)c(C(=O)OC)c2nc3ccccc3nc21 the results were TbPYK inhibitor 2%.
